Test [1] concerns Sodium/Iodide Symporter (NIS), SLC5A5 (gene 6528). Briefly: CPHEA_Stoker_NIS_Inhibition_RAIU: CPHEA's Radioactive Iodide Uptake (RAIU) Assay for Sodium/Iodide Symporter (NIS) Inhibition, Stoker and Laws Labs (AID 2283841; active = hit-call score of the fitted dose curve at least 0.9, where 1 is the maximum). The procedure, abridged:
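Iodide uptake read as CPM of intracellular 125I (final 329 pM) after 2 h room-temperature exposure in HEPES-buffered HBSS, pH 7.4. Human NIS-expressing HEK293T cells; six concentrations 0.001–100 uM, 0.5% DMSO, normalised to DMSO wells.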

A short description of test [2]: BSK_BT_PBMCCytotoxicity: PBMC Cytotoxicity Assessment in the BioMAP Diversity Plus: BT Assay (AID 2284225).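 Also: PBMC viability measured by Alamar Blue dye reduction fluorescence.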 The following applies: primary human B cells with PBMC. The method in brief: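 75,000 cells/well; cpd 1 h → SEB + TSST-1 (20 ng/mL final each) → 90 h → Alamar Blue 6 h → fluor. 546/580 nm. DMSO = neg. control/baseline.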
Read-out in test [3]: Secreted IgG (sIgG), gene 3500
Kind of test: BSK_BT_sIgG: BioMAP Diversity Plus: BT Assay for Secreted IgG (sIgG) Biomarker Activity (AID 2284226). The conditions noted are these: primary human B cells with PBMC. The procedure, abridged: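 Secreted IgG from a human primary B cell–PBMC co-culture was measured by ELISA 24 hours after dosing, with DMSO defining baseline activity.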

Test [4] is described as follows: BSK_BT_Bcell_Proliferation: Viability Assessment in the BioMAP Diversity Plus: BT Assay for B cell Proliferation (AID 2284227). The following applies: primary human B cells with PBMC. The method in brief: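 Human B cell/PBMC co-culture; test chemical added; 72 h; TCA fix (10%), 0.1% SRB stain, A560 for total protein as a proliferation read-out; positive-direction fit vs DMSO baseline.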

Read-out in test [5]: Interleukin 17A (IL17A), IL17A (gene 3605)
Briefly: BSK_BT_xIL17A: BioMAP Diversity Plus: BT Assay for Interleukin 17A (IL17A) Biomarker Activity (AID 2284229). The following applies: primary human B cells with PBMC. The procedure, abridged: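 Human primary B cells plus PBMC, treated 24 h with chemicals; supernatant IL-17A quantified on Luminex xMAP beads. Gain of signal over DMSO control scored as activity.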

Read-out in test [6]: Tumor necrosis factor (Homo sapiens) (UniProt P01375)
Briefly: BSK_BT_xTNFa: BioMAP Diversity Plus: BT Assay for Tumor necrosis factor alpha (TNF-alpha) Biomarker Activity (AID 2284230). The conditions noted are these: primary human B cells with PBMC. The procedure, abridged: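 Read-out: Luminex xMAP quantitation of secreted TNF-alpha from a B cell/PBMC co-culture 24 h after compound addition. Signal analysed relative to DMSO vehicle, positive fitting direction.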

Read-out in test [7]: Vascular cell adhesion molecule 1 (VCAM1), VCAM1 (gene 7412)
Briefly: BSK_MyoF_VCAM1: BioMAP Diversity Plus: MyoF Assay for Vascular cell adhesion molecule 1 (VCAM1) Biomarker Activity (AID 2284231). The following applies: primary human lung fibroblasts. The method in brief: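 VCAM-1 levels, lung fibroblasts, ELISA, 24 h exposure, increase scored relative to DMSO.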

Read-out in test [8]: Collagen III, COL3A1 (gene 1281)
Kind of test: BSK_MyoF_CollagenIII: BioMAP Diversity Plus: MyoF Assay for Collagen III Biomarker Activity (AID 2284239). The conditions noted are these: primary human lung fibroblasts. The method in brief: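 Multiplexed cell assay in lung fibroblasts, harvested at 24 h post-dose. Collagen III detected by ELISA, with positive-direction fitting relative to DMSO vehicle.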

Read-out in test [9]: Actin alpha 1 (ACTA1), ACTA1 (gene 58)
Briefly: BSK_MyoF_ACTA1: BioMAP Diversity Plus: MyoF Assay for Actin alpha 1 (ACTA1) Biomarker Activity (AID 2284244). The conditions noted are these: primary human lung fibroblasts. The method in brief:
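Measured by ELISA: alpha-smooth muscle actin in human primary lung fibroblasts 24 h after dosing, with DMSO as baseline and upward signal change as the fitted direction.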

Read-out in test [10]: Interleukin 2 (IL2), IL2 (gene 3558)
Briefly: BSK_BT_xIL2: BioMAP Diversity Plus: BT Assay for Interleukin 2 (IL2) Biomarker Activity (AID 2284245). The following applies: primary human B cells with PBMC. The procedure, abridged:
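Secreted interleukin-2 from human B cell/PBMC co-cultures, measured 24 h post-dosing by Luminex multiplex immunoassay. Upward-direction curve fitting against DMSO baseline.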

Read-out in test [11]: Basic fibroblast growth factor (bFGF), FGF2 (gene 2247)
Kind of test: BSK_MyoF_bFGF: BioMAP Diversity Plus: MyoF Assay for Basic fibroblast growth factor (bFGF) Biomarker Activity (AID 2284246). The conditions noted are these: primary human lung fibroblasts. The method in brief: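 In this multiplexed cell system, lung fibroblasts (human primary) receive test chemical for 24 h before ELISA detection of bFGF; DMSO defines baseline and the analysis direction is positive.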

Read-out in test [12]: Collagen IV, COL4A1 (gene 1282)
Briefly: BSK_MyoF_CollagenIV: BioMAP Diversity Plus: MyoF Assay for Collagen IV Biomarker Activity (AID 2284247). The conditions noted are these: primary human lung fibroblasts. The method in brief:
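Activity is scored as a signal increase over DMSO in an ELISA for Collagen IV, measured on human lung fibroblasts at 24 h after chemical treatment. Cytotoxicity is checked in parallel cultures by sulforhodamine B total-protein staining.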

Read-out in test [13]: Vascular cell adhesion molecule 1 (VCAM1), VCAM1 (gene 7412)
Kind of test: BSK_BF4T_VCAM1: BioMAP Diversity Plus: BF4T Assay for Vascular cell adhesion molecule 1 (VCAM1) Biomarker Activity (AID 2284249). The following applies: primary human bronchial epithelial cells with fibroblasts. The method in brief:
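Human bronchial epithelial cell and dermal fibroblast co-culture exposed 24 h. VCAM-1 measured by ELISA; parallel SRB total-protein staining for cytotoxicity. Fitted in positive direction relative to DMSO.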

Read-out in test [14]: Plasminogen activator inhibitor-1 (PAI1), SERPINE1 (gene 5054)
Briefly: BSK_MyoF_PAI1: BioMAP Diversity Plus: MyoF Assay for Plasminogen activator inhibitor-1 (PAI1) Biomarker Activity (AID 2284256).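 As to outcome: PAI-1 protein level measured by ELISA in fibroblast cultures; PAI-1 read 24 h after compound addition.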 The following applies: primary human lung fibroblasts. The method in brief: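 In this multiplexed primary-cell system, fibroblasts from human lung received compound for 24 h before ELISA detection of PAI-1; overt toxicity was checked by SRB (0.1%, TCA-fixed, 560 nm) in parallel wells.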

Read-out in test [15]: Interleukin-8 (IL8), CXCL8 (gene 3576)
Briefly: BSK_MyoF_IL8: BioMAP Diversity Plus: MyoF Assay for Interleukin-8 (IL8) Biomarker Activity (AID 2284261). The conditions noted are these: primary human lung fibroblasts. The method in brief: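 DMSO-normalised, upward-fitted IL-8 ELISA signal; human lung fibroblasts, 24 h chemical treatment.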

Read-out in test [16]: Interleukin-8 (IL8), CXCL8 (gene 3576)
Briefly: BSK_BF4T_IL8: BioMAP Diversity Plus: BF4T Assay for Interleukin-8 (IL8) Biomarker Activity (AID 2284263). The following applies: primary human bronchial epithelial cells with fibroblasts. The procedure, abridged: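 Human bronchial epithelial cells with dermal fibroblasts co-culture; IL-8 measured by ELISA 24 hours after dosing, fitted vs DMSO. Cytotoxicity tracked in parallel cultures by SRB total-protein staining.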

Read-out in the next test: Decorin, DCN (gene 1634)
Kind of test: BSK_MyoF_Decorin: BioMAP Diversity Plus: MyoF Assay for Decorin Biomarker Activity (AID 2284265). The following applies: primary human lung fibroblasts. The procedure, abridged: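 In this multiplexed fibroblast system, secreted or surface decorin is detected by ELISA one day after dosing, with increases scored against the DMSO vehicle.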

The nature of test [17]: BSK_MyoF_SRB: Viability Assessment in the BioMAP Diversity Plus: MyoF Assay (AID 2284267).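 Also: total protein by SRB absorbance in parallel cultures as cytotoxicity measure.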 The following applies: primary human lung fibroblasts. The procedure, abridged:
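Cytotoxicity in primary human lung fibroblasts is gauged by SRB total-protein staining 24 h after dosing, with DMSO as the negative control.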

Read-out in test [18]: Matrix Metallopeptidase 1 (MMP1), MMP1 (gene 4312)
Briefly: BSK_MyoF_MMP1: BioMAP Diversity Plus: MyoF Assay for Matrix Metallopeptidase 1 (MMP1) Biomarker Activity (AID 2284268). The conditions noted are these: primary human lung fibroblasts. The procedure, abridged:
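Fibroblasts from human lung receive compound for 24 h before ELISA quantitation of MMP1. DMSO serves as baseline, and the endpoint is fitted for signal gain.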

Read-out in test [19]: Interleukin-8 (IL8), CXCL8 (gene 3576)
Briefly: BSK_IMphg_IL8: BioMAP Diversity Plus: IMphg Assay for Interleukin-8 (IL8) Biomarker Activity (AID 2284277). The following applies: primary human endothelial cells with macrophages. The method in brief: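 Co-culture of human venular endothelial cells and macrophages exposed to chemicals for 24 h; IL-8 quantified by ELISA and compared against the DMSO baseline, with SRB total-protein staining in parallel cultures for cytotoxicity.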

Where “and” joins values, the source holds several entries; their conditions need not be identical. Equal values may be shown once. Records with an inconclusive call do not appear. Some compounds were tested as several samples or in several runs, with calls that do not always agree. Calls of active or inactive are those of the source. The calls were made as follows, unless noted: active = hit-call score of the fitted dose curve at least 0.9, where 1 is the maximum; inactive = score below 0.9.

Data on 3 molecules can be found in PubChem BioAssay (EPA / NIEHS).

Sequence of Tumor necrosis factor (Homo sapiens) (P01375 whole entry, looked up): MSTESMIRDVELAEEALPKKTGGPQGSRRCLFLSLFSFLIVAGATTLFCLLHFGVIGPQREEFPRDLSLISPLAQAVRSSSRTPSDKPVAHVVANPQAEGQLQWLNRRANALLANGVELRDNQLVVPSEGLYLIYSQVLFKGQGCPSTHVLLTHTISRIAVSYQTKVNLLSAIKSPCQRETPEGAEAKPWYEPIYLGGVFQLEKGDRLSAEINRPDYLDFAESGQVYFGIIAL

On to `OC(C(F)(F)F)(C(F)(F)F)C(O)(C(F)(F)F)C(F)(F)F`, for which the outcome in [1], in test [11], in [13], in test [15], in test [16] and in test [19] was inactive. The AC50 is 55.4 µM (active) and 36.9 µM (active) in test [2]; 9.13 µM (active) and 9.49 µM (active) in test [3]; 37 µM (active) and 28.2 µM (active) in [4]; 31 µM (active) and 24 µM (active) in test [5]; 41.9 µM (active) and 40.2 µM (active) in test [6]; 45.7 µM (active) and 41.7 µM (active) in [7]. Moreover, the AC50 in test [8] was 41 µM (active) and 39.5 µM (active); in [9] it was 26.7 µM (active) and 22.3 µM (active); in [10], 46 µM (active) and 48.1 µM (active); in test [12], 13.6 µM (active) and 13.9 µM (active); in test [13] it was 18.9 µM (active); in test [14], 53.5 µM (active). In addition, the AC50 in test [16] was 0.218 µM (active); with Decorin, DCN (gene 1634), 30 µM (active) and 46.7 µM (active); in test [17] it was 36.7 µM (active) and 37.8 µM (active); in test [18], 48.4 µM (active) and 47.9 µM (active); in test [19], 5.86 µM (active).

Consider `CCCCCC[C@@H](O)C/C=C\CCCCCCCC(=O)O`, for which, in [1], the result was inactive.

`CC[N+](CC)(CC(=O)Nc1c(C)cccc1C)Cc1ccccc1`: the outcome in [2], in test [3], in test [4], in test [5], in [6] and in [7] was inactive. The outcome in test [8], in [9], in test [10], in test [11], in [12] and in [14] was inactive. The outcome in [15] was “inactive”; with Decorin, DCN (gene 1634) it was “inactive”; in [17], “inactive”; in [18], “inactive”.

In general, AC50 refers to the concentration at which the activity in the assay is half-maximal.
